In PubChem BioAssay (NCI):
About 83,000 compounds went through this panel and 20% of them were active in at least one assay; those are over-represented in the sample as a whole.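 The test compound was applied at a single concentration to cells in 96-well plates for 48 hours, and percent growth was recorded.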 Activity calls are given as the source filed them. Rule for the calls: active = growth percent below 10; inactive = the rest.

The compounds below were run on A498 renal (assay: NCI-60 one-dose screen, 48 h (100 = growth as untreated, 0 = no growth, -100 = all killed)). Conditions: 10 µM unless noted.

| SMILES | growth |
| --- | --- |
| CCN(CC)CCOc1ccccc1-n1c(C)ccc1-c1ccccc1 | 65.1% (inactive) |
| COc1ccc(/C=C2\NC(=S)NC2=O)cc1 | 89% (inactive) |
| Cc1cc(NC(=O)c2ccc(N)cc2)ccc1N=Nc1ccc2c(O)c(N=Nc3ccc(Cl)c(S(=O)(=O)O)c3)c(S(=O)(=O)O)cc2c1 | 88.9% (inactive) |
| CC(=O)Nc1ccc2c(c1)Cc1c(F)c(F)c(F)c(F)c1-2 | 69.1% (inactive) |
| OC(Cc1cccnc1)c1ccccc1 (centres undefined) | 86.5% (inactive) |
| C/C(=N/N=C(N)N)c1ccc(N)cc1 | 103% (inactive) |
| CN1CCCC1c1cccnc1 (centres undefined) | 94.1% (inactive) |
| COc1c(O)cc2oc3cc(O)c(CC=C(C)C)c(O)c3c(=O)c2c1C/C=C(\C)CCC=C(C)C | 120% (inactive) |
| Nc1nc(SCc2ccccc2Cl)c(-c2ccccc2)c(SCc2ccccc2Cl)n1 | 67.6% (inactive) |
| CO[C@H]1/C=C/O[C@@]2(C)Oc3c(C)c(O)c4c(O)c(c(/C=N/N5C(C)CN(Cc6ccccc6)CC5C)c(O)c4c3C2=O)NC(=O)/C(C)=C\C=C\[C@H](C)[C@H](O)[C@@H](C)[C@@H](O)[C@@H](C)[C@H](OC(C)=O)[C@@H]1C (some centres undefined) | 96.1% (inactive) |
| CCOC(=O)C(C(C)=O)c1nc2sc3cc(Cl)ccc3n2c(=N)c1C#N (centres undefined) | 101% (inactive) |
| COc1ccc(-c2nn(-c3cccc(Cl)c3)cc2C2CC(c3ccccc3)=NN2C(C)=O)cc1 (centres undefined) | 56.9% (inactive) |
| CCS(=O)(=O)OCCCl | 101% (inactive) |
| O=C1Nc2ccc(F)cc2/C1=C/c1nc(-c2ccc(F)cc2)n2ccccc12 | -13.9% (active) |
| Cc1c(C(N)=O)sc2ncn(Cc3ccccc3)c(=O)c12 | 121% (inactive) |
| Nc1nc2ncc(CCNc3ccc(C(=O)NC(CCC(=O)O)C(=O)O)cc3)nc2c(=O)[nH]1 (centres undefined) | 95.8% (inactive) |
| COc1cccc2c1C(=O)c1c(O)c3c(c(O)c1C2=O)C[C@@](O)(/C(C)=N/NC(=O)c1cccc([N+](=O)[O-])c1)C[C@@H]3OC1CC(N)C(O)C(C)O1 (some centres undefined) | -58.6% (active) |
| NC(=O)NN=C(C1CC1)C1CC1 | 107% (inactive) |
| C[n+]1ccc(Nc2ccc(NC(=O)c3ccc(Nc4cc[n+](C)c5ccc(N)cc45)cc3)cc2)cc1 | 93.9% (inactive) |
| COc1cc(OC)c2cc(C(=O)O)c(=O)oc2c1 | 102% (inactive) |
| CCOc1ccccc1C(=O)OCC(=O)Nc1cccc(S(=O)(=O)N(C)C)c1 | 118% (inactive) |
| S=C(Nc1ccc(C2=NCCN2)cc1)Nc1ccc(C2=NCCN2)cc1 | 101% (inactive) |
| S=c1[nH]nc2sc3ccccc3n12 | 76.1% (inactive) |
| Cn1c(N)c(N=O)c(=O)[nH]c1=O | 111% (inactive) |
| Cc1ccc(C(=O)Nc2ccc(Cl)cc2C(=O)NCc2ccccc2)cc1 | 79.2% (inactive) |
| Nc1ccc2c3c(cccc13)-c1ccccc1-2 | 85.9% (inactive) |
| CC(c1cc(Cl)ccc1O)c1cc(Cl)ccc1O | 81.1% (inactive) |
| Nc1cc(Cl)c(S(N)(=O)=O)cc1S(N)(=O)=O | 116% (inactive) |
| Cc1cc(O)c2c(c1)C[C@H]1[C@@H]3CC[C@H]4CC(=O)CC[C@]4(C)[C@H]3CC(=O)[C@]21C | 103% (inactive) |

The compounds below were run on CCRF-CEM leukemia in the same assay as above. Conditions: 10 µM unless noted.

| SMILES | growth |
| --- | --- |
| CCN(CC)CCOc1ccccc1-n1c(C)ccc1-c1ccccc1 | 28.1% (inactive) |
| Cn1cc(-c2csc(-c3c[nH]c4ncccc34)n2)c2cc(Br)cnc21 | 68% (inactive) |
| COc1ccc(/C=C2\NC(=S)NC2=O)cc1 | 105% (inactive) |
| Nc1ccccc1-c1ccc([N+](=O)[O-])cc1 | 24.6% (inactive) |
| Cc1cc(NC(=O)c2ccc(N)cc2)ccc1N=Nc1ccc2c(O)c(N=Nc3ccc(Cl)c(S(=O)(=O)O)c3)c(S(=O)(=O)O)cc2c1 | 55.7% (inactive) |
| CC[N+](CC)(CCOCCOCC[N+](CC)(CC)Cc1ccc([N+](=O)[O-])cc1)Cc1ccc([N+](=O)[O-])cc1 | 102% (inactive) |
| CCC(c1ccccc1)c1noc(CCN(CC)CC)n1 (centres undefined) | 48.2% (inactive) |
| CC(=O)Nc1ccc2c(c1)Cc1c(F)c(F)c(F)c(F)c1-2 | 58.9% (inactive) |
| OC(Cc1cccnc1)c1ccccc1 (centres undefined) | 80.2% (inactive) |
| C/C(=N/N=C(N)N)c1ccc(N)cc1 | 124% (inactive) |
| O=C(O)c1ccccc1C(=O)OC1CCCC2CCCC21 (centres undefined) | 97% (inactive) |
| CN1CCCC1c1cccnc1 (centres undefined) | 70% (inactive) |
| Nc1nc(SCc2ccccc2Cl)c(-c2ccccc2)c(SCc2ccccc2Cl)n1 | 78.4% (inactive) |
| CO[C@H]1/C=C/O[C@@]2(C)Oc3c(C)c(O)c4c(O)c(c(/C=N/N5C(C)CN(Cc6ccccc6)CC5C)c(O)c4c3C2=O)NC(=O)/C(C)=C\C=C\[C@H](C)[C@H](O)[C@@H](C)[C@@H](O)[C@@H](C)[C@H](OC(C)=O)[C@@H]1C (some centres undefined) | 285% (inactive) |
| CCOC(=O)C(C(C)=O)c1nc2sc3cc(Cl)ccc3n2c(=N)c1C#N (centres undefined) | 163% (inactive) |
| COc1ccc(-c2nn(-c3cccc(Cl)c3)cc2C2CC(c3ccccc3)=NN2C(C)=O)cc1 (centres undefined) | 83% (inactive) |
| CCS(=O)(=O)OCCCl | 84.7% (inactive) |
| O=C1Nc2ccc(F)cc2/C1=C/c1nc(-c2ccc(F)cc2)n2ccccc12 | 103% (inactive) |

| SMILES | growth |
| --- | --- |
| Cc1c(C(N)=O)sc2ncn(Cc3ccccc3)c(=O)c12 | 138% (inactive) |
| Nc1nc2ncc(CCNc3ccc(C(=O)NC(CCC(=O)O)C(=O)O)cc3)nc2c(=O)[nH]1 (centres undefined) | 77.1% (inactive) |
| NC(=O)NN=C(C1CC1)C1CC1 | 125% (inactive) |
| C[n+]1ccc(Nc2ccc(NC(=O)c3ccc(Nc4cc[n+](C)c5ccc(N)cc45)cc3)cc2)cc1 | 98% (inactive) |
| COc1cc(OC)c2cc(C(=O)O)c(=O)oc2c1 | 113% (inactive) |
| CCOc1ccccc1C(=O)OCC(=O)Nc1cccc(S(=O)(=O)N(C)C)c1 | 169% (inactive) |
| S=C(Nc1ccc(C2=NCCN2)cc1)Nc1ccc(C2=NCCN2)cc1 | 104% (inactive) |
| S=c1[nH]nc2sc3ccccc3n12 | 100% (inactive) |
| Cn1c(N)c(N=O)c(=O)[nH]c1=O | 91.1% (inactive) |
| Cc1ccc(C(=O)Nc2ccc(Cl)cc2C(=O)NCc2ccccc2)cc1 | 73.9% (inactive) |
| O=[N+]([O-])c1ccc2c(c1)S(=O)c1cc([N+](=O)[O-])ccc1N2 | 98.9% (inactive) |
| Nc1ccc2c3c(cccc13)-c1ccccc1-2 | 25.1% (inactive) |
| CC(c1cc(Cl)ccc1O)c1cc(Cl)ccc1O | 33.5% (inactive) |
| Nc1ccc2c(c1)/C(=N/O)c1cc([N+](=O)[O-])ccc1-2 | 25% (inactive) |
| Nc1cc(Cl)c(S(N)(=O)=O)cc1S(N)(=O)=O | 95.7% (inactive) |
| O=C(CSc1nc2c(n1Nc1ccccc1)-c1ccccc1SC2)Nc1nc(-c2ccc(Cl)cc2)cs1 | 44.8% (inactive) |
| Cc1cc(O)c2c(c1)C[C@H]1[C@@H]3CC[C@H]4CC(=O)CC[C@]4(C)[C@H]3CC(=O)[C@]21C | 58.8% (inactive) |
